ELG1 DNA repair = qHTS screen for small molecules that inhibit ELG1-dependent DNA repair in human embryonic kidney (HEK293T) cells expressing luciferase-tagged ELG1; HEK293T ELG1-luciferase reporter, luminescence, 16 h; DNA damage induced by 5-fluorouridine; Potency, µM (highest dose often 46.1 µM), for the others: at the highest dose activity change, negative = inhibition, actives largely listed as inhibitors; actives 2.3% (n = 330,000); further: on the % scale 0 is the no-effect control and ±100 the full control effect; nearly all actives have a fitted effect of over 55% in size
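Step one: seed 2,000 cells per well. Step two: pin-transfer compound or DMSO alongside 5-fluorouridine. Step three: incubate 16 hr, 37 °C, 5% CO2. Step four: add ONE-Glo, wait 30 min, read luminescence.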
NPC1 prom act = qHTS Assay for NPC1 Promoter Activators. Huh7 NPC1 promoter luciferase reporter, 24 h. actives 2.4% (n = 320,000). Potency, µM (highest dose often 9.22 µM), inactives show at the highest dose activation, actives largely listed as activators; further: % of control where 0% means no effect; nearly all actives have a fitted effect of over 60% in size
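Luciferase expression driven by the NPC1 promoter was measured in stably transfected Huh7 cells after a 24 h compound incubation, using a luciferase reagent and a luminescence read.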
ELG1 genotoxic = qHTS screen for small molecules that induce genotoxicity in human embryonic kidney (HEK293T) cells expressing luciferase-tagged ELG1 | actives 1.3% (n = 330,000) | HEK293T ELG1-luciferase reporter, luminescence, 16 h | Potency, µM (series often up to 46 µM), without a hit: top-dose activity change, positive = activation, most hits filed as activators; further: % of control where 0% means no effect; nearly all actives have a fitted effect of over 60% in size
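Luminescence read-out: rising ELG1-luciferase signal, reflecting elevated ELG1 protein under genetic stress, flags genotoxic compounds. Cells were treated for 16 hr at 37 °C before ONE-Glo detection.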
SMN2 splice up = qHTS Assay for Enhancers of SMN2 Splice Variant Expression. HEK293 SMN2-luciferase splicing reporter, luminescence, 30-36 h. Potency, µM (doses to about 46.1 µM), for the others: at the top dose activity change, positive = activation, hits mostly activators. actives 2.8% (n = 210,000); further: % of control where 0% means no effect; nearly all actives have a fitted effect of over 55% in size
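HEK293 cells carry an SMN2 […]–luciferase reporter in which exon 7 inclusion puts luciferase in frame. Cells were plated 10-12 h before compound addition, then incubated 30-36 h at 37C. ONE-Glo luminescence was read; sodium butyrate at 4.5 mM final served as control.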
FLuc counter = qHTS profiling assay for firefly luciferase inhibitor/activator using purifed enzyme and Km concentrations of substrates (counterscreen for miR-21 project); Luciferin 4-monooxygenase (Photinus pyralis), P08659; purified FLuc, Km substrates, luminescence inhibition; Potency, µM (titrated, usually from 57.5 µM), for inactives: top-dose activity change, negative = inhibition, hits mostly inhibitors; actives 6.9% (n = 360,000);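 further: plate controls were vehicle for no effect and reference inhibitor for full effect; nearly all actives have a fitted effect of over 55% in size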
Target sequence (P08659 whole entry, looked up): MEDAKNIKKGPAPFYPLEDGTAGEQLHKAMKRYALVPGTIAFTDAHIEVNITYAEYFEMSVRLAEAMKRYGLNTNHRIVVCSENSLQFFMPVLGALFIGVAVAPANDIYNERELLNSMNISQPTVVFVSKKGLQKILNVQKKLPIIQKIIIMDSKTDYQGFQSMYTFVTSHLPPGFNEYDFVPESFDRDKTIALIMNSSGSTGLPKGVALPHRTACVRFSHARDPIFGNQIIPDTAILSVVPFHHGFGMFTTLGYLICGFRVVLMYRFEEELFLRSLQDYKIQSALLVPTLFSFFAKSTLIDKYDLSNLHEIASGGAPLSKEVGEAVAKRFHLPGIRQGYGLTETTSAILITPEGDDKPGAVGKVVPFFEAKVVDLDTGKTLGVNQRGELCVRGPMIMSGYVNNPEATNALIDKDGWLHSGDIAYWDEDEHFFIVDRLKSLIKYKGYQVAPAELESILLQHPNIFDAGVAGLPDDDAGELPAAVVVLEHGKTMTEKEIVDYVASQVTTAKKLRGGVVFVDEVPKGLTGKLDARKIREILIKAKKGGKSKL
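Biochemical qHTS of compounds, final roughly 60 µM downward over six points, against 10 nM purified firefly luciferase using Km concentrations of substrates (10 uM D-luciferin, 10 uM ATP) in Tris acetate pH 7.5 buffer; luminescence output.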
Rab9 prom act = qHTS Assay for Rab9 Promoter Activators; actives 2.8% (n = 320,000); AID 485297, 2010; Potency, µM (doses to about 9.22 µM), for inactives: top-dose activation, negative = inhibition, most hits filed as activators; Huh7 Rab9 promoter-luciferase reporter, luminescence, 24 h; further: % of control where 0% means no effect; nearly all actives have a fitted effect of over 60% in size
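Steps: seed 1500 Huh7 Rab9-luc cells per well, rest 2 h at 37 °C; add compound in DMSO; incubate 24 h; add luciferase reagent, 10 min ambient; read luminescence.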
Starred values were filed as active, the others as inactive; ? = inconclusive; nt = no result given; [ ] = another dose, or the depositor's remark. Compounds with a hit are over-represented: about 9.3% of the library has one in this group of screens. The call rests on the fitted dose curve; in most records, active means well fitted curve in the direction sought with a large enough effect; inconclusive means small, poorly fitted or top-dose-only effect, or another doubt; inactive means no such curve, though single readings can be large; an effect the other way counts as inactive or inconclusive. Potency means the concentration at half of the fitted maximal effect.

SMILES	ELG1 DNA repair	NPC1 prom act	ELG1 genotoxic	SMN2 splice up	FLuc counter	Rab9 prom act
CCOc1cc(OCC)cc(C(=O)Nc2cccc(-c3nc4ccccc4[nH]3)c2)c1	nt	nt	nt	-48%	-1%	nt
CCOc1ccc(C(=O)Nc2ccc3c(c2)OCCO3)cc1OC	?	?	18µM*	13µM*	2.7µM*	?
N#Cc1ccc(-c2csc(NC(=O)/C=C/c3cccs3)n2)cc1	?	-2%	10%	-23%	?	-7%
CCc1ccc(O)c(-c2cc(C(=O)Nc3cccnc3)[nH]n2)c1	?	1.6µM*	?	nt	11µM*	2.2µM*
CC1(C)CC(=O)C(C(O)c2cccc([N+](=O)[O-])c2)C(C)(C)N1 (configuration not stated)	4%	-7%	3%	nt	6%	-6%
CC1=C(C(=O)OCc2ccc3c(c2)OCO3)C(c2cccc([N+](=O)[O-])c2)NC(=O)N1 (configuration not stated)	7.3µM*	6%	-10%	-15%	0%	-5%
S=C(NCC1CCCO1)N1CCN(c2nc(-c3ccc(Cl)cc3)cs2)CC1 (configuration not stated)	12µM*	-13%	-10%	-62%	?	-18%
O=C1CCC(/C=C/c2ccccc2)=NN1	?	-15%	16%	11%	-13%	9%
C=CCN=c1scc(-c2ccco2)n1/N=C/c1ccc(O)c(O)c1O	?	20%	?	nt	4.8µM*	?
CCC(C(=O)Nc1cccc(Cl)c1C)n1nc(C)c2sc3ccccc3c2c1=O (configuration not stated)	nt	nt	nt	nt	11µM*	nt
Cc1cc(NC(=O)c2ccccc2F)ccc1-c1nc2ccccc2s1	nt	nt	nt	nt	0.67µM*	nt
Cn1c(C(C#N)C(=O)Cc2cccc3ccccc23)nc2ccccc21 (configuration not stated)	-7%	-5%	-9%	-9%	-1%	-6%
Cc1ccc(/C=N/Nc2ccnc3cc(Cl)ccc23)c(C)c1	18µM*	-10%	-7%	-85%	-18%	-10%
CCOc1ccc2nc(NS(C)(=O)=O)sc2c1	?	7%	?	14µM*	17µM*	1%
O=C(/C=C/c1ccco1)Nc1cccc(NC(=O)/C=C/c2ccco2)n1	?	?	-3%	?	1.7µM*	3.2µM*
Cc1ccc(N=Nc2c(N)n[nH]c2N)cc1	?	?	?	nt	15µM*	18%
CCN1C(=O)[C@H]2[C@@H](c3ccc(-c4ccc(Cl)c(Cl)c4)c(OC)c3)N[C@@](Cc3ccccc3)(C(=O)OC)[C@H]2C1=O	28%	-2%	-2%	nt	5%	-4%
Cc1cc(C(=O)COc2ncnc3sccc23)c(C)n1C	?	?	18µM*	11µM*	17µM*	?
Cc1sc2ncnc(NCc3cccs3)c2c1C	7%	-17%	4%	-34%	2%	-31%
COc1ccccc1/C=C/C(=O)N1CCOCC1	13%	0%	3%	-16%	3%	0%
COc1ccc(C/C(O)=C(\C#N)c2nc3ccccc3s2)cc1	1%	-4%	-8%	-45%	?	-3%[1.84 µM]
Cc1ccc(N=c2sc(C)c(C)n2C)cc1	?	?	?	?	21µM*	?
Cc1noc(C)c1COC(=O)c1ccc(-c2nc3ccccc3s2)s1	?	?	7.3µM*	10µM*	5.4µM*	3.5µM*
C/C(=N\Nc1ccccc1C(=O)O)c1ccncc1	?	2.2µM*	3.3µM*	nt	11µM*	3.2µM*
COc1ccc(NC(=O)CN(C)C(=O)C2=NN(c3ccccc3)C(=O)CC2)cc1	15%	-3%	-1%	nt	3%	-3%
SMILES	ELG1 DNA repair	NPC1 prom act	ELG1 genotoxic	SMN2 splice up	FLuc counter	Rab9 prom act
Cc1cc(N2CCC(C)CC2)n2nc(C)c(-c3ccccc3)c2n1	1%	-3%	-8%	-20%	-10%	-7%
COc1cccc(C(=O)COc2ccc(NC(=O)c3ccccc3)cc2)c1	-16%	1%	-1%	nt	3.4µM*	-1%
CCOc1cc(N2CCOCC2)c(OCC)cc1NC(=O)[C@H](C)N1C(=O)C2CC=CCC2C1=O (some centres not stated)	2%	-9%	3%	-1%	1%	-2%
Cc1ccc(O)c(NC(=O)c2cc(-c3cccs3)on2)c1	?	18%	18µM*	nt	2.1µM*	-1%
CCn1cnc2cc(NCc3cccc(OC)c3O)ccc21	?	0%	18µM*	12%	12µM*	-1%
C/C(=N\NC(=O)c1sccc1C)c1ccncc1	?	?	10µM*	nt	17µM*	3.2µM*
O=C(OCC(=O)N1CCN(C(=O)c2ccco2)CC1)c1cc(-c2cccc(Br)c2)nc2ccccc12	16µM*	1%	-23%	-12%	9.5µM*	-6%
CCCn1nnc(NC(=O)c2ccc(F)cc2)n1	?	28%	5%	?	?	?
O=C(NCCc1cccs1)c1cccs1	?	2.8µM*	?	?	13µM*	2.8µM*
COCCNc1cc(C)nc2cc(-c3ccc(C)cc3)nn12	13%	?	?	-2%	6µM*	?
Cc1nn(-c2ccccc2)c(Cl)c1/C=N/O	5%	-6%	8%	?	?	0%
O=C(/C(=C/c1ccc(Cl)cc1)c1nc2ccccc2[nH]1)c1cccs1	7.3µM*	0%	?	-75%	?	-52%
COc1ccc(/C=C/c2nc3ccccc3c(=O)n2-c2cccc(C(F)(F)F)c2)cc1	nt	nt	nt	nt	-2%	nt
O=C(NCCCCNC(=O)c1ccccc1Cl)c1ccccc1Cl	0%	-3%	0%	nt	7%	5%
Cc1cc(=O)oc2ccc(OCC(=O)NCc3ccco3)cc12	?	0%	-1%	6%	1%	1%
COc1cccc(C2=NOC(C(=O)Nc3cc(OC)c(OC)c(OC)c3)C2)c1 (configuration not stated)	18µM*	-4%	-6%	-21%	2%	12%
O=C(COC(=O)c1cccs1)c1ccc2c(c1)OCCO2	?	1.6µM*	10µM*	-10%	0.076µM*	0.32µM*
Cc1ccccc1Cc1ccc(Cl)nn1	-3%	-2%	0%	-8%	0%	0%
CCn1cnc2cc(NCc3ccc(C)cc3)ccc21	?	2.8µM*	8.2µM*	13µM*	15µM*	4µM*
CCc1nc2ccccc2c(C(=O)OCc2nnc(-c3ccccc3)o2)c1C	21µM*	-6%	-5%	-9%	3%	-5%

Source: PubChem BioAssay (National Center for Advancing Translational Sciences (NCATS))
